Results taken from PubChem BioAssay (EPA / NIEHS).
Activity calls are given as the source filed them. How the source made its calls: active means hit-call score of the fitted dose curve at least 0.9, where 1 is the maximum; inactive means score below 0.9.

Each molecule was assayed on Pyruvate Dehydrogenase Kinase 4 (PDK4), PDK4 (gene 5166) (assay: LTEA_HepaRG_PDK4: Life Technologies and Expression Analysis (LTEA) Assay for Pyruvate Dehydrogenase Kinase 4 (PDK4) using HepaRG (AID 2283525)). Settings: mRNA level, 48 h; actives raise or lower the signal.
Method: LTEA_HepaRG is a cell based, multiplexed-readout assay that uses HepaRG, a human liver cell line, with measurements taken at 48 hours after chemical dosing on a 96-well plate.LTEA_HepaRG_PDK4 is one of 102 assay component(s) measured in the LTEA HepaRG cell culture assay. It is a marker of Diseases associated with PDK4 including Platelet Glycoprotein Iv Deficiency and Diabetes Mellitus, Noninsulin-Dependent.Data from the assay component LTEA_HepaRG_PDK4 was analyzed into 1 endpoint. This assay endpoint, LTEA_HepaRG_PDK4, was analyzed with bidirectional fitting relative to DMSO as the negative control and baseline of activity. Using a type of inducible reporter, measures of mRNA induction for gain or loss-of-signal activity can be used to understand regulation of transcription factor activity. To generalize the intended target to other relatable targets, this assay endpoint is annotated to the kinase intended target family, where the subfamily is serine/threonine kinase.
A total of 1060 chemcials from the ToxCast library were tested in eight-point concentration-response experiments. Cell culture and cytotoxicity assays were conducted at Thermo Fisher Scientific's Custom Services facility (Madison, WI). A single lot of human HepaRG cells (Thermo Fisher Scientific, Frederick, MD) was used for the cell culture experiments. 96-well format collagen type I coated plates of human HepaRG cells were prepared using established methods. Briefly, cryopreserved HepaRG cells were thawed, plated at a density of approximately 100,000 cells/well in HepaRG Thaw, Plate, and General Purpose media (HPRG770, Thermo Fisher Scientific), and incubated for 48 hours. 0.5% DMSO was selected as vehicle control to balance the requisite need of DMSO in HepaRG cultures to maintain differentiation (for example, baseline metabolism, proportions of hepatocytes vs. cholangiocytes), while enabling further hepatic receptor pathway activation (for example, PXR and CAR) in response to chemical exposure. 48 hours after plating, the culture medium was replaced with HepaRG Serum-Free Incudtion Media. Cells were exposed to each test chemical in duplicate and maintained in CO2 incubators for another 48 hours. Chemical plates were thawed to room temperature and 200x concentrations of treatment groups were prepared. 8-point conentration-reponse curves were made with the highest exposure at 100 uM, followed by half-log dilutions, all in 0.5% DMSO. Each test plate contained variouse controls, induction positive controls (1mM phenobarbital), cytotoxicity positive controls ([…] aflatoxin B1), vehicle controls (0.5% DMSO), and total lysis controls (0.5% DMSO). Cell morphology images were taken using an Essen IncuCyte FLR automated microscope, with six 96-well plates imaged in about 24 minutes. Images were captured and exported and JPEG files. Spent culture media was transfered to black-well plates for the LDH assay, and remaining media was sorted at -80 C for later use. Cells were treated with RLT buffer and frozen until shipped for gene expression analysis. Total RNA was isolated from the cell suspension in 75 uL of Buffer RLT (Qiagen, Germantown, MD 20874) by Quintiles/Expression Analysis (Durham, NC) using a custom isolation procedure. Total RNA from each plate well was transferred to a preamplification plate. Fluidigm's 96.96 Dynamic ArrayTM (Fluidigm, Amsterdam, the Netherlands) technology was used for gene expression analyses by quantitative reverse transcription polymerase chain reaction (qRT-PCR, performed by Quintiles/Expression Analysis, Durham, NC)89. Standard TaqManTM Assays (Applied Biosystems/ThermoFisher Scientific, Foster City, CA) were used to assess the expression of 93 genes selected based on their selectivity and sensitivity to important hepatic receptors known to be modulated by environmental chemicals; importance in human hepatocyte functionality; and hepatotoxicity. […]
With `O=C(N[C@H]1CN2CCC1CC2)c1ccc2c(c1)OCCO2` the outcome was “inactive”.
With `Oc1cc(Cl)c(Cl)cc1Cl` the outcome was “inactive”.
In the case of `Clc1cccc(Cl)c1`, the outcome is reported as “inactive”.
For `Cc1cc(C)cc(C)c1`, the outcome was “inactive”.
`COc1ccccc1N` was tested, and the outcome was “inactive”.
`O=C(O)C1(c2ccc3c(c2)OC[C@H](Cc2ccc(-c4ccccc4)cc2)[C@H]3O)CCCC1` was tested, and the AC50 was 11.4 µM (active).
`CCCCCCCCCCCCc1cccc(S(=O)(=O)O)c1` was tested, and the outcome was “inactive”.
In the case of `CC(C)O.CC(C)O.OCCN(CCO)CCO.OCCN(CCO)CCO.[Ti]`, the outcome is reported as “inactive”.
With `CC(C)(C)c1ccccc1O` the outcome was “inactive”.
With `CN(C)C(=S)S` the outcome was “inactive”.
With `N#Cc1cccnc1` the outcome was “inactive”.
In the case of `Clc1cccc(Cl)c1Cl`, the outcome is reported as “inactive”.
For `OCCN(CCO)CCO`, the outcome was “inactive”.
`Oc1c(Cl)cc(Cl)cc1Cl` was tested, and the outcome was “inactive”.
